# Assay results from a collection of fitness landscapes (doi:10.1016/j.celrep.2020.107928).
# Whole data set: some 81,000 sequences, median “one-hybrid fitness for binding NBS DNA” near -0.1, cut for the highest 2% near 0.36. Many of the other results were omitted from the sample, so the highest values are more common in it than they were.
# B1: Caulobacter ParB omega fusion; a variant is named by its letters at X, in order, B8GW30 (parent)
# chain: MESVVVGEPGMSEGRRGLGRGLSALLGEVDAAPAQAPGEQLGGSREAPIEILQRNPDQPRRTFREEDLEDLSNSIREKGVLQPILVRPSPDTAGEYQIVAGERAWRAAQRAGLKTVPIMVRELDDLAVLEIGIIENVQRADLNVLEEALSYKVLMEKFERTQENIAQTIGKSXSHVANXMRLLXLPDEVQSYLVSGELTAXHARAIAAAADPVALAKQIIEGGLSVRETEALARKAPNLSAGKSKGGRPPRVKDTDTQALESDLSSVLGLDVSIDHRGSTGTLTITYATLEQLDDLCNRLTRGI
# Variants of: B1
# Experiment: one-hybrid fitness for binding NBS DNA (the Noc-binding site; scaled: cognate 1, non-cognate 0); higher = stronger binding
# Conditions: with NBS DNA site
# How it was run: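 In E. coli USO, a HIS3 reporter with its site placed 19 bp from the promoter was used to select Caulobacter ParB variants randomised at four specificity codons. Growth lasted 48 hours at 37°C on histidine-free M9 containing 0.1 mM IPTG and 5 mM 3-AT. Fitness was taken as the log change in variant-to-wild-type read ratio from Illumina sequencing of pre- and post-selection plasmids, rescaled between the non-cognate and cognate sites.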
row,Variant,one-hybrid fitness for binding NBS DNA
1,QDQP,≤ 0.2
2,VKIM,≤ 0.2
3,TAPS,≤ 0.2
4,DPGG,≤ 0.2
5,TPCF,≤ 0.2
6,YQMR,≤ 0.2
7,QSYH,≤ 0.2
8,QPRH,≤ 0.2
9,QSRH,0.535
10,QCRH,0.693
11,QSRP,0.242
12,QCYH,0.257
13,HHWC,≤ 0.2
14,RSIR,0.207
15,RCDR,0.255
16,RCRR,0.77
17,RDRR,≤ 0.2
18,RFRR,0.486
19,RCYR,0.518
20,RFYR,≤ 0.2
21,RSYR,0.381
22,RFDR,≤ 0.2
23,RSPR,≤ 0.2
24,RPRR,≤ 0.2
25,RPYR,≤ 0.2
26,RPCV,≤ 0.2
27,MHMS,≤ 0.2

row,Variant,one-hybrid fitness for binding NBS DNA
1,FEYF,≤ 0.2
2,SDMT,≤ 0.2
3,MIYS,≤ 0.2
4,TKTV,≤ 0.2
5,PMHR,≤ 0.2
6,LLCI,≤ 0.2
7,RSRR,0.664
8,RSRP,≤ 0.2
9,QQPL,≤ 0.2
10,PLCI,≤ 0.2
11,GLAR,≤ 0.2
12,HQST,≤ 0.2
13,TWRR,≤ 0.2
14,QYGT,0.421
15,QYYR,0.466
16,QYGC,≤ 0.2
17,QYNT,0.488
18,QYIR,0.346
19,QYPR,0.27
20,QYGK,≤ 0.2
21,QYLS,0.256
22,QYLR,0.436
23,QYLP,≤ 0.2
24,QYNP,≤ 0.2
25,QYDT,0.272
26,NGTR,≤ 0.2
27,DDKT,≤ 0.2

row,Variant,one-hybrid fitness for binding NBS DNA
1,MCAC,≤ 0.2
2,HSLM,≤ 0.2
3,FAHM,≤ 0.2
4,KQAV,≤ 0.2
5,DLQG,≤ 0.2
6,QYHN,≤ 0.2
7,QYRR,0.979
8,QYGG,≤ 0.2
9,QYCR,0.462
10,QYHS,0.417
11,QYCS,0.301
12,QYGR,0.553
13,QYHP,≤ 0.2
14,QYGM,≤ 0.2
15,QYER,0.31
16,QYRF,0.248
17,QYCN,≤ 0.2
18,WNEY,≤ 0.2
19,VWCR,≤ 0.2
20,ATSP,≤ 0.2
21,GRTC,≤ 0.2
22,VDLS,≤ 0.2
23,QYSR,0.499
24,QYNR,0.599
25,QYGN,≤ 0.2
26,QYGS,0.377
27,QYNH,0.246

row,Variant,one-hybrid fitness for binding NBS DNA
1,QYDS,0.203
2,QYDR,0.305
3,QYNS,0.437
4,QYSD,≤ 0.2
5,QYGD,≤ 0.2
6,QYNN,≤ 0.2
7,QYSN,≤ 0.2
8,KTNH,≤ 0.2
9,HNTA,≤ 0.2
10,HIMR,≤ 0.2
11,YTFW,≤ 0.2
12,SKSC,≤ 0.2
13,VRCG,≤ 0.2
14,PIKT,≤ 0.2
15,QYQK,≤ 0.2
16,QYWR,0.414
17,QYMR,0.482
18,QYMF,≤ 0.2
19,QYQR,0.493
20,QYHG,≤ 0.2
21,QYHD,≤ 0.2
22,QYWH,≤ 0.2
23,QYWS,0.204
24,QYQC,≤ 0.2
